Most compounds without a hit are left out; they make up all but 8% or so of the library.
HCMV inh = human cytomegalovirus inhibition; activity change, negative = inhibition, % at 57.5 µM; HFF cells, HCMV-luciferase reporter, 72 h; active compounds read low; hit rate 4.5% among 410,000; AID 1259415; in the data active means activity change below about -60%; inconclusive means no clear call, values can overlap the other calls; inactive means above about -39%; further: on the % scale 0 is the no-effect control and ±100 the full control effect
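HFF cells seeded 16 h at 37C, treated with compounds, infected with luciferase-reporter HCMV at MOI 1 PFU/cell; luciferase read at 72 h post infection, normalized to buffer-only and Salinomycin controls.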
FMDV antiviral = blocks foot and mouth disease virus; Potency, µM (doses to about 57.9 µM), for the others: at the highest dose activity change, negative = inhibition, usual class: inhibitors; hit rate 1.2% among 410,000; FMDV antiviral cell-based qHTS; AID 1159524; calls by dose curve; tested in HEK293T cells; further: read-out not given here; potency means the concentration at half of the fitted maximal effect; on the % scale 0 is the no-effect control and ±100 the full control effect; nearly all actives have a fitted effect of over 45% in size
MARV entry inh = inhibitors of Marburg virus binding or cell entry. Potency, µM (titrated, usually from 37.8 µM), without a hit: at the top dose activity change, negative = inhibition, hits mostly inhibitors. Marburg virus pseudotyped entry inhibition, cell reporter. hit rate 1.8% among 300,000; calls by dose curve; tested in HEK293 cells; further: potency means the concentration at half of the fitted maximal effect; on the % scale 0 is the no-effect control and ±100 the full control effect
SARS PLpro yeast = blocks SARS-CoV papain-like protease in a yeast assay | S. cerevisiae expressing SARS-CoV PLpro, growth rescue | Potency, µM (highest dose often 32.9 µM), for the others: at the highest dose activity, positive = growth rescue, actives largely listed as activators | hit rate 0.19% among 330,000 | AID 485353; calls by dose curve; further: potency means the concentration at half of the fitted maximal effect; 0% is about no effect; nearly all actives have a fitted effect of over 55% in size
Lassa entry inh = inhibitors of Lassa virus binding or cell entry; AID 540256; Potency, µM (series often up to 37.9 µM), for the others: at the top dose activity change, negative = inhibition, usual class: inhibitors; Lassa virus pseudotype entry inhibition, cell reporter; hit rate 1.2% among 300,000; calls by dose curve; tested in HEK293 cells; further: potency means the concentration at half of the fitted maximal effect; on the % scale 0 is the no-effect control and ±100 the full control effect; nearly all actives have a fitted effect of over 50% in size
HCV inh = inhibitors of hepatitis C virus infection; hit rate 3.4% among 340,000; AID 651820; Potency, µM (highest dose often 41.8 µM), inactives show top-dose activity change, negative = inhibition, most hits filed as inhibitors; Huh7.5.1 HCVcc-Cre infection, luciferase reporter, 44 h; active means well fitted inhibition curve with a large enough effect; inconclusive means small, poorly fitted or top-dose-only effect, or another doubt; inactive means no such curve, though single readings can be large or run the other way; further: potency means the concentration at half of the fitted maximal effect; on the % scale 0 is the no-effect control and ±100 the full control effect
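Infectious HCVcc-Cre (~0.5 moi) was added to cells just after compound, with cells seeded 4 h earlier at 1,000 per well. Luciferase activity after 44 h culture reported infection; substrate was incubated 15 min at room temperature before reading.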
Active calls of the source: *; ? = inconclusive; nt = no result given; [ ] = dose if it differs, or a comment.

SMILES	HCMV inh	FMDV antiviral	MARV entry inh	SARS PLpro yeast	Lassa entry inh	HCV inh
N#Cc1ccc(C2=NC(C(F)(F)F)(C(F)(F)F)c3c(n(Cc4ccco4)c(=O)[nH]c3=O)N2)cc1	-85*	-11%	-1%	-8%	15%	4%
C[C@@H](c1ccccc1)N1C(=O)[C@@H]2[C@H]3[C@H](O)[C@H](O)CC(=NNC(=O)OCc4ccccc4)[C@@H]3CC[C@H]2C1=O	nt	nt	-18%[14.2 µM]	nt	nt	nt
COc1cc(/C=C/c2ccc3cccc(O)c3n2)cc(OC)c1OC	-94*	1%	?	1%	?	?
COc1ccc(NC(=O)N2CCC3(CC2)CCN(C(=O)c2cc(C(F)(F)F)cc(C(F)(F)F)c2)CC3)cc1	nt	9%	nt	nt	nt	nt
COc1ccc(N2CCN(CCCNC(=O)c3ccc4nc(CCc5ccccc5)oc4c3)CC2)cc1	-14	?	nt	nt	10µM*	nt
CCc1ccc2[nH]c(=O)c(CN(CCN(C)C)C(=O)Nc3ccccc3OC)cc2c1	-13	-5%	-24%	1%	-13%	-6%
C=C(Cl)CSC(=S)N(CC)CC	-7	-2%	0%	13%	nt	5%
CCOC(=O)c1noc2ncn(CC(=O)Nc3ccc(OC)c(Cl)c3)c(=O)c12	-2	-23%	nt	nt	15%[46.1 µM]	nt
CCCCn1c(N)c(N(CC(C)C)C(=O)c2ccc(-c3ccc(C(C)=O)cc3)o2)c(=O)[nH]c1=O	29	12%	17%	1%	10%	-3%
O=c1[nH]c(=O)n(-c2ccc(F)cc2)c2c1C(C(F)(F)F)(C(F)(F)F)N=C(c1ccc(F)cc1)N2	-99*	10µM*	?	-2%	?	13µM*
Cc1ccccc1OCCc1c(C)[nH]c(=S)[nH]c1=O	-64*	?	?	-1%	?	-25%
Nc1ccc(N(c2ccccc2)c2ccc(N)cc2)cc1	?	?	?	3%	-17%	10µM*
COc1ccc2nc(Sc3c([N+](=O)[O-])nc(C)n3Cc3ccccc3)[nH]c2c1	28	16µM*	?	1%	16µM*	?
COc1cccc(-c2ncn(CCc3ccccc3OC)c2C(C)C)c1	-101*	32µM*	nt	nt	nt	nt
O=C(CCl)N(c1ccccc1)C1CCCCC1	-113*	?	?	1%	?	4µM*
CCc1ccccc1-n1nnc(-c2nsc(NC(=O)c3ccc(C)c(C)c3)n2)c1C	-92*	11µM*	nt	nt	?	nt
COc1ccccc1-c1nc(SCC(=O)NCc2ccccc2)c2c(=O)n(C)c(=O)n(C)c2n1	0	-16%	nt	nt	-3%[46.1 µM]	nt
COc1ccccc1OCc1nc(-c2cccc(C)c2)no1	74	42%	?	nt	8%[46.1 µM]	nt
COc1cc(OC)c(OC)cc1CN1CCc2nc(N3CCN(c4ccccc4F)CC3)ncc2C1	-21	11µM*	nt	nt	-2%[46.1 µM]	nt
Cc1ccc(S(=O)(=O)N[C@H]2CC[C@@]34CCCN3C(=O)CCC[C@H]4[C@H]2Cc2ccccc2)cc1	-18	nt	nt	nt	nt	nt
COc1ccc(NC(=O)CCn2cnc3onc(-c4ccc(F)cc4)c3c2=O)cc1OC	-72*	10µM*	nt	nt	0%[46.1 µM]	nt
Nc1c(C(=O)c2ccc(F)cc2)sc(Nc2ccccc2F)c1S(=O)(=O)c1ccc(Br)cc1	-71*	-18%	nt	nt	-46%[46.1 µM]	nt
Cc1c(C(=O)NC(C)(C)CO)sc2ncnc(NCCN(C)C)c12	nt	-9%	nt	nt	nt	nt
Cc1cc(N2CCN(c3nc(-c4ccc([N+](=O)[O-])cc4)cs3)CC2)c2ccccc2n1	-23	?	11µM*	-1%	?	6.3µM*
O=C(CN1C(=O)S/C(=C/C=C/c2ccccc2)C1=O)Nc1ccc(C(=O)O)cc1	-19	29%	4%[46.1 µM]	6%	?	-17%
SMILES	HCMV inh	FMDV antiviral	MARV entry inh	SARS PLpro yeast	Lassa entry inh	HCV inh
N#C/C(=C/c1ccc(N2CCOCC2)o1)c1nc2ccccc2[nH]1	107	-61%	?	-11%	?	-31%
Cc1oc(-c2ccccc2)cc1C(=O)NCc1ccncc1	15	-26%	nt	0%	nt	-16%
Cc1ccc(S(=O)(=O)N2CCOC2CNC(=O)C(=O)NCCc2c[nH]c3ccccc23)cc1 (stereo unspecified)	-80*	?	nt	0%	nt	?
Cc1sc(N=Nc2ccc(N(C)C)cc2)[n+]([O-])c1C	35	-25%	nt	nt	nt	nt
COCCCN(C(=O)c1cc2c(s1)CCCCC2)c1c(N)n(Cc2ccccc2)c(=O)[nH]c1=O	-39	-13%	-17%[46.1 µM]	-3%	10µM*	?
CN(CC(=O)Nc1ccc(F)cc1)C(=O)COC(=O)c1nc(Cl)ccc1Cl	24	-12%	nt	nt	nt	nt
C[N+]1(CCNC(=O)/C=N\O)CCCCC1	nt	nt	5%[46.1 µM]	nt	nt	nt
O=C(Nc1ccc(SC(F)F)cc1)c1ccc2nccnc2c1	-78*	nt	?	-14%	9%	3.5µM*
Cc1nn(CCC(=O)NNC(=S)Nc2ccc(F)cc2)c(C)c1Br	54	-8%	-3%	-1%	?	20%
O=C(c1ccc(N2CCN(C(=O)c3ccc(F)cc3F)CC2)cc1)c1cccc(F)c1	-35	?	nt	-1%	nt	11µM*
CSc1nnc(C(C)(C)C)c(=O)n1/N=C/c1ccc(C(C)C)cc1	-63*	7%	-5%[46.1 µM]	-1%	-7%[46.1 µM]	10%
CC1=C(C(=O)Nc2ccccc2)C(CC(C)C)n2nc(SCc3ccccc3C)nc2N1 (stereo unspecified)	3	-6%	-13%[46.1 µM]	nt	-1%[46.1 µM]	nt
N#C/C(=C(/O)CCl)c1nc2c(s1)CCc1ccccc1-2	42	25µM*	21%[46.1 µM]	-12%	12%	?
Cc1nn(-c2ccccc2)c(N2CCCC2)c1/C=N/NC(=O)c1ccccc1O	-19	0%	?	-4%	?	?
Cc1cc(C(=O)CSc2ccc(F)cc2)cc(C)c1OC(=S)N(C)C	-92*	0.79µM*	?	-10%	?	?
CCOC(=O)c1c(C)oc2nc(C)nc(N3CCN(c4ccccc4F)CC3)c12	6	?	nt	nt	14%[46.1 µM]	nt
S=C(Nc1cccnc1)NC1CC2CCC1C2 (stereo unspecified)	-26	4%	-2%[46.1 µM]	3%	-27%[46.1 µM]	9%
CCOc1ccc(-n2cc(-c3ccccc3)c3c(N4CCC(C)CC4)ncnc32)cc1	-63*	-19%	nt	nt	-22%[46.1 µM]	nt
O=C(CSCc1cccc(CSCC(=O)Nc2ccc3ccccc3c2)n1)Nc1ccc2ccccc2c1	-82*	-27%	?	-3%	-25%	10µM*
